The full data set covers some 7,900 targets. This sample favours those with a hit. About 0.6% of all pairs of compound and target were hits.
What was measured:
Experiment in all cases: log2 fold change, soluble protein after heating vs DMSO (PISA); higher = thermal stabilisation; K562 cells, 10 uM, 30 min; active = over 0.2 and 3.5 SD of the protein, either way, in both replicates (recomputed)
[1] = compound: C1=CC=C(C=C1)[C@H](COC2=CC3=C(C=C2)NC(=O)N3)NC(=O)C4=CC=CN(C4=O)CC5=CC(=C(C=C5)F)F
Procedure, shortened: (§1)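 K562 cells (2×10^6 cells/mL) were treated with 10 μM compound for 30 min, and aliquots were heated for 3 min over 48°C-58°C. Pooled aliquots were extracted in PBS with 0.5% NP-40 at 4°C, and the supernatant after 21,000xg for 90 min was measured by TMTpro 16plex LC-MS/MS with channel sums equalised. Reported thermal stability, relative to control samples and from duplicates, is a log2 fold change.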

[2] = compound: CC1=C(SC2=C1C(=N[C@H](C3=NN=C(N32)C)CC(=O)N)C4=CC=C(C=C4)Cl)C
Procedure, shortened: as §1

[3] = compound: CC1=C2C(=CC=C1)N=C(N(C2=O)C3=CC=CC=C3C)CN4C=NC5=C(N=CN=C54)N
Procedure, shortened: as §1

[4] = compound: Cc1sc2c(c1C)C(c1ccc(Cl)cc1)=N[C@@H](CC(=O)OC(C)(C)C)c1nnc(C)n1-2
Procedure, shortened: as §1

[5] = compound: c1ccc([C@@H]2C[C@H]2NC2CCNCC2)cc1
Procedure, shortened: as §1

Measured: log2 fold change

ZFP91 (UniProt Q96JP5)
Sequence of UniProt Q96JP5 (Q96JP5 whole entry, looked up): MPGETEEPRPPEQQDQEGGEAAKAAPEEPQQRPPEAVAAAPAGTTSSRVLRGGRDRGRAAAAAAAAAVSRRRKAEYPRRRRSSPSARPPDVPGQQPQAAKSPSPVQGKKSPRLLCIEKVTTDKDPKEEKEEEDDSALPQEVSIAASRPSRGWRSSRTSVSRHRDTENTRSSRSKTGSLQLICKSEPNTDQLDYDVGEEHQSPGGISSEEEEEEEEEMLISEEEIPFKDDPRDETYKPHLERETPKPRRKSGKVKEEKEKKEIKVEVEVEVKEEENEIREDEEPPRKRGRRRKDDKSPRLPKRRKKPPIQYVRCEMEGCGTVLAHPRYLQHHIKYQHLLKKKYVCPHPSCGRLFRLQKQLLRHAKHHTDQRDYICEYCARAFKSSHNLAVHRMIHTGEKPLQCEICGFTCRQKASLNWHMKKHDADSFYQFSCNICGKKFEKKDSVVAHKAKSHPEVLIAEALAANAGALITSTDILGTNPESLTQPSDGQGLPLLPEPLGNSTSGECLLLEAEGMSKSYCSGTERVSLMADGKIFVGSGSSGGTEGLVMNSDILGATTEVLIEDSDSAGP
inactive: [1] -0.038 | [2] -0.221 | [3] -0.052 | [4] 0.096 | [5] 0.03

ZER1 (UniProt Q7Z7L7)
Sequence of UniProt Q7Z7L7 (Q7Z7L7 whole entry, looked up): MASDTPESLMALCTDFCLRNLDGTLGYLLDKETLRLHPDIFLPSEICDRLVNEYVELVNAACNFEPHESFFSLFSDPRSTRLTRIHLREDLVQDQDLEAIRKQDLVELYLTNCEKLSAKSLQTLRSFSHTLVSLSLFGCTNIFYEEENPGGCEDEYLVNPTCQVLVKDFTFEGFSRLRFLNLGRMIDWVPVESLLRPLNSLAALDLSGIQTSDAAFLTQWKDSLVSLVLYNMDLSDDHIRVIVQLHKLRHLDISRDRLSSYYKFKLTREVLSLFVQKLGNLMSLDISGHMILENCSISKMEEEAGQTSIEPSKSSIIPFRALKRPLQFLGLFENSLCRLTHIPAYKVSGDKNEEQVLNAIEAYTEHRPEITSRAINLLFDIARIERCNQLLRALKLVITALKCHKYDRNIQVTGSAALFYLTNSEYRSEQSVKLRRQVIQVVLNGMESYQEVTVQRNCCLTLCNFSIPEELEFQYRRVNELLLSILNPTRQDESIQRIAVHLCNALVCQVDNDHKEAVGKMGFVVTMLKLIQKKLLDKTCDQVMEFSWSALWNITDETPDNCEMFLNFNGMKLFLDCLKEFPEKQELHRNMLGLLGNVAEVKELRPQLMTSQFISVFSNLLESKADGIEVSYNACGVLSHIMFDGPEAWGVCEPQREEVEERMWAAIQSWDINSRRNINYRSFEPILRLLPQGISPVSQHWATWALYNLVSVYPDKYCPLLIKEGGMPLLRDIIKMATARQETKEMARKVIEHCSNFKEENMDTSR
inactive: [1] 0 | [2] -0.007 | [3] 0.018 | [4] -0.064 | [5] -0.03

ZW10 (UniProt O43264)
Sequence of UniProt O43264 (O43264 whole entry, looked up): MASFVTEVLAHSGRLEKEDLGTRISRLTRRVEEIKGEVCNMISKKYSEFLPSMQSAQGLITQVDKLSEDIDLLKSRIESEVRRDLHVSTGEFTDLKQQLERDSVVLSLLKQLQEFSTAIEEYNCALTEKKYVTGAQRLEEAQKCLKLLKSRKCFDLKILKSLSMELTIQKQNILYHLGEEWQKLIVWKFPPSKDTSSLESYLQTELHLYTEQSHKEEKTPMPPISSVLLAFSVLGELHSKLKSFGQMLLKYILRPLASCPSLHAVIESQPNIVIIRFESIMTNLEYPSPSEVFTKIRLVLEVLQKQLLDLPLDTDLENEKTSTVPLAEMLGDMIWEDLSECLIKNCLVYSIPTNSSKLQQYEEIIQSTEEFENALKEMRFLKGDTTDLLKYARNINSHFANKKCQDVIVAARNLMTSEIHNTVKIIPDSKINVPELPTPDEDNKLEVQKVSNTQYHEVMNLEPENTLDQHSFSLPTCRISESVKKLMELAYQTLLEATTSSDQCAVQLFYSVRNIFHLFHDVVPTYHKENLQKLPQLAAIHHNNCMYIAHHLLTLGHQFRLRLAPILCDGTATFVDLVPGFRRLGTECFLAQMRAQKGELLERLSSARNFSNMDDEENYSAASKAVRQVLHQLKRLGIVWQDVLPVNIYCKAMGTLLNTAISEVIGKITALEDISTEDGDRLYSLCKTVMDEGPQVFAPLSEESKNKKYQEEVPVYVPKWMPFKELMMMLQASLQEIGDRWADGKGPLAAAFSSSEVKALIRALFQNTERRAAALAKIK
inactive: [1] -0.044 | [2] 0.044 | [3] 0.018 | [4] -0.004 | [5] 0

ZFAND5 (UniProt O76080)
Sequence of UniProt O76080 (O76080 whole entry, looked up): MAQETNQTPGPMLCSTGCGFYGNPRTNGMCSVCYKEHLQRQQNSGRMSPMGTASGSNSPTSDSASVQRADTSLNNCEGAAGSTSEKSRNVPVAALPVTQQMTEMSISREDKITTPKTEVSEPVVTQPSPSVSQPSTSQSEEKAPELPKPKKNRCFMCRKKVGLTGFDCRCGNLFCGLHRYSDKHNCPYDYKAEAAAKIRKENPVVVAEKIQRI
inactive: [1] -0.025 | [2] -0.21 | [3] -0.129 | [4] -0.024 | [5] 0.143

ZNF511 isoform 1 (UniProt Q8NB15)
Sequence of UniProt Q8NB15 (Q8NB15 whole entry, looked up): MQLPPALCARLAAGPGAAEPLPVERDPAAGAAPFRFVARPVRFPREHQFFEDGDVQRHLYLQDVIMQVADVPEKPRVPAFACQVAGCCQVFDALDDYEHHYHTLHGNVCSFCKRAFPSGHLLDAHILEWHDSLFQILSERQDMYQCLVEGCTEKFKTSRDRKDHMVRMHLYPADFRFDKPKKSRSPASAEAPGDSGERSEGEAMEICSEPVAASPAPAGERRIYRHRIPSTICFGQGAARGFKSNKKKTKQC
inactive: [1] -0.015 | [2] -0.128 | [3] 0.064 | [4] -0.123 | [5] 0.102

ZRANB2 (UniProt O95218)
Sequence of UniProt O95218 (O95218 whole entry, looked up): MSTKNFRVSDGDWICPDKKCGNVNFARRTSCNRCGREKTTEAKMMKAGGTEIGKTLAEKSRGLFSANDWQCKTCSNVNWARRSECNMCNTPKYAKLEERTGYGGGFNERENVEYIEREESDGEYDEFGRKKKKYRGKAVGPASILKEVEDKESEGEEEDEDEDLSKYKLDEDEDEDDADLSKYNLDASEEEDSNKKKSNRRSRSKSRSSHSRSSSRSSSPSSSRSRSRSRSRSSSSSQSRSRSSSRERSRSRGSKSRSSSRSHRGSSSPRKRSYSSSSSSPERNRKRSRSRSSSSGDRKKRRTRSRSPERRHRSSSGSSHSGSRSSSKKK
inactive: [1] -0.002 | [2] -0.073 | [3] -0.07 | [4] 0.021 | [5] 0.093

ZC3H8 (UniProt Q8N5P1)
Sequence of UniProt Q8N5P1 (Q8N5P1 whole entry, looked up): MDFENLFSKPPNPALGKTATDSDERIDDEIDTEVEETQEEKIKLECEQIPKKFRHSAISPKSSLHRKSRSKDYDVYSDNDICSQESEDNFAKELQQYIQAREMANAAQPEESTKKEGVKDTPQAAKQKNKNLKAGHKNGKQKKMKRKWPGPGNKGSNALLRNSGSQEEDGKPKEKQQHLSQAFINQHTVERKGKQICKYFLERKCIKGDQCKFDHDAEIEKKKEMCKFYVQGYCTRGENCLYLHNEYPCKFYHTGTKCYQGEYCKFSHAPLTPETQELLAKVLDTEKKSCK
inactive: [1] 0.095 | [2] -0.089 | [3] -0.084 | [4] 0.091 | [5] 0

ZEB2 (UniProt O60315)
inactive: [1] -0.125 | [3] 0.137 | [4] 0.368

ZNF143 (UniProt P52747)
Sequence of UniProt P52747 (P52747 whole entry, looked up): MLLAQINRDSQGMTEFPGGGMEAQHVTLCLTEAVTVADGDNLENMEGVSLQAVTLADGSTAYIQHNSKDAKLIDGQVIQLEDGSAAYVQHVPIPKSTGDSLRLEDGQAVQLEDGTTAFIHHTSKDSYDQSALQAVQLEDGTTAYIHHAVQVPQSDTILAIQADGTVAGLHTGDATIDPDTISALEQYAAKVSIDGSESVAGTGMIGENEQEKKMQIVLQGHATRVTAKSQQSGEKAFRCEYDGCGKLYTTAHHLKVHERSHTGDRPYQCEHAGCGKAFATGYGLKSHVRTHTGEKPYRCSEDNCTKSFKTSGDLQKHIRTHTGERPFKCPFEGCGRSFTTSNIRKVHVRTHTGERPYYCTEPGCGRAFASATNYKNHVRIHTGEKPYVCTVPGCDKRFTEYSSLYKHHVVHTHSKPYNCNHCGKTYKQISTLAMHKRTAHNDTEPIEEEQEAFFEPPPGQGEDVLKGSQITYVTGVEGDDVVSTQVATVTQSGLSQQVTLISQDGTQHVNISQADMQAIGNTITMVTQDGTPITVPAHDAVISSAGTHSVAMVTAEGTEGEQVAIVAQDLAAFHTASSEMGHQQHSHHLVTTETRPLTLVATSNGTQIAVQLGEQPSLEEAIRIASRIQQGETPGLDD
inactive: [1] 0.015 | [2] -0.013 | [3] -0.022 | [4] 0.064 | [5] 0.107

ZNF277 (UniProt Q9NRM2)
Sequence of UniProt Q9NRM2 (Q9NRM2 whole entry, looked up): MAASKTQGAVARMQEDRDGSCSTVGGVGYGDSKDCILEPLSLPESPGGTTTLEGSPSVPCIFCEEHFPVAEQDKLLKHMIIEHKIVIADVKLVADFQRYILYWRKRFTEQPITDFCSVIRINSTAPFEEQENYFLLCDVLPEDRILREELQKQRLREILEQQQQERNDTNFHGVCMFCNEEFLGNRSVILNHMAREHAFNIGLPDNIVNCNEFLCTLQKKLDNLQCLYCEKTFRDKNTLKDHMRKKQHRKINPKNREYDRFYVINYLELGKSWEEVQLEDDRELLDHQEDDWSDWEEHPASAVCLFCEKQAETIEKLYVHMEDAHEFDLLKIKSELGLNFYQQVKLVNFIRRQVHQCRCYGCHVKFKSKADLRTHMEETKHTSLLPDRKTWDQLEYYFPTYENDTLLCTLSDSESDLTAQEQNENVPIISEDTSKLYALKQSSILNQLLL
inactive: [1] -0.134 | [2] 0.028 | [3] -0.007 | [4] 0.286 | [5] 0

ZDHHC17 (UniProt Q8IUH5)
Sequence of UniProt Q8IUH5 (Q8IUH5 whole entry, looked up): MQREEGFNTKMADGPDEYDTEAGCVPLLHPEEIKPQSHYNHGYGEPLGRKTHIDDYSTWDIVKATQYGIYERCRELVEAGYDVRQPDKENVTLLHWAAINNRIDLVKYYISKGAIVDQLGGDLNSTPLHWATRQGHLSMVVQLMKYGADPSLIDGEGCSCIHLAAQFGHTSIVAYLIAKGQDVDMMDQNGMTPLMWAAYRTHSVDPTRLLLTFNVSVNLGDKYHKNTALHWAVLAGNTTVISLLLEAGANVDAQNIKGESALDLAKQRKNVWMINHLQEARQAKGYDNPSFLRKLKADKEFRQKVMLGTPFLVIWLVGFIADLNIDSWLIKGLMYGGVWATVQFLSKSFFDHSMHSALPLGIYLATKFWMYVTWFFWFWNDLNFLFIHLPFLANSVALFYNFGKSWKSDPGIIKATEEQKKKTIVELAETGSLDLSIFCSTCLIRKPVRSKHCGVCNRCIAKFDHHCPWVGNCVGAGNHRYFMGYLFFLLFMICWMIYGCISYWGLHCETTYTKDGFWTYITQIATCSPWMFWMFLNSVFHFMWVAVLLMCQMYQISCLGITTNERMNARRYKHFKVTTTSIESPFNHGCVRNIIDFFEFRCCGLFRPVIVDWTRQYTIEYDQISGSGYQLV
inactive: [1] 0.014 | [2] 0.062 | [3] -0.082 | [4] -0.039 | [5] -0.011
